# Source: PubChem BioAssay (NCI)
# The panel holds about 83,000 compounds, 20% with a hit somewhere; the sample as a whole holds those more often.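 A percent growth of 40 corresponds to 60% growth inhibition; 0 means no net growth; -100 means all cells died. Active threshold: below 10.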 A number with no mark means an inactive call. The source made the active and inactive calls.
# Columns and labels:
# Experiment in all cases: NCI-60 one-dose screen, 48 h (100 = growth as untreated, 0 = no growth, -100 = all killed)
# Conditions in all cases: 10 µM unless noted
# NCI-H226 lung = test system: NCI-H226 lung
# NCI-H322M lung = test system: NCI-H322M lung
# HOP-62 NSCLC = test system: HOP-62 NSCLC
# NCI-H460 lung = test system: NCI-H460 lung
# NCI-H522 lung = test system: NCI-H522 lung
# A549/ATCC NSCLC = test system: A549/ATCC NSCLC
# 786-0 renal = test system: 786-0 renal
# COLO 205 colon = test system: COLO 205 colon
# DU-145 prostate = test system: DU-145 prostate
# K-562 leukemia = test system: K-562 leukemia
# MALME-3M melanoma = test system: MALME-3M melanoma
# MDA-MB-231 breast = test system: MDA-MB-231 breast
# RXF 393 renal = test system: RXF 393 renal
# SF-268 CNS = test system: SF-268 CNS
# SF-295 CNS = test system: SF-295 CNS
# SF-539 CNS = test system: SF-539 CNS
# UACC-257 melanoma = test system: UACC-257 melanoma
# M14 melanoma = test system: M14 melanoma
# HOP-92 NSCLC = test system: HOP-92 NSCLC
Structure (SMILES),growth (NCI-H226 lung),growth (NCI-H322M lung),growth (HOP-62 NSCLC),growth (NCI-H460 lung),growth (NCI-H522 lung),growth (A549/ATCC NSCLC),growth (786-0 renal),growth (COLO 205 colon),growth (DU-145 prostate),growth (K-562 leukemia),growth (MALME-3M melanoma),growth (MDA-MB-231 breast),growth (RXF 393 renal),growth (SF-268 CNS),growth (SF-295 CNS),growth (SF-539 CNS),growth (UACC-257 melanoma),growth (M14 melanoma),growth (HOP-92 NSCLC)
COC1=C(OC)C(=O)C(CCCCCCCCCC[P+](c2ccccc2)(c2ccccc2)c2ccccc2)=C(C)C1=O,-19.5% (active),-17.9% (active),-19.5% (active),-52.1% (active),2.62% (active),-4.09% (active),-57.8% (active),-93.3% (active),6.01% (active),-48.9% (active),-86.3% (active),-39.6% (active),-56.7% (active),-61.6% (active),-52.6% (active),-25.1% (active),-61.2% (active),–,–
CC(C)(C)n1cc(-c2ccnc(NCCNS(=O)(=O)c3ccc(F)cc3)c2)c(-c2cccc(O)c2)n1,50.4%,72.3%,78.9%,29.8%,50.4%,47.5%,26%,-2.98% (active),74.9%,15.4%,53.5%,41%,60%,54.7%,42.5%,58.3%,64.9%,46.2%,–
CCO/C=N/C1=C(C#N)C(c2ccc(Cl)cc2)c2c(c3ccccc3n(C)c2=O)O1 (stereo not drawn),91.3%,85.9%,64.6%,79.9%,58.7%,63.4%,–,–,95.1%,19.6%,55.7%,51.2%,56.8%,80%,57.3%,72.2%,90.3%,57.2%,79.2%
O=C(Nc1ccncc1)C(=O)c1cn(S(=O)(=O)c2ccc(Oc3ccccc3)cc2)c2ccccc12,103%,94.4%,88%,72.1%,87.4%,71.8%,89.2%,107%,96.8%,81.5%,84.9%,68.9%,110%,109%,60%,96.5%,103%,102%,71.6%
COc1ccc(-c2cc3c(OC)c(OC)c(OC)cc3oc2=O)cc1,83.1%,77%,50.4%,13.8%,-11.7% (active),47.7%,57.2%,31.5%,73.3%,26.1%,46.9%,57.8%,81.4%,66.8%,54.3%,59.9%,82.4%,–,30.6%
COc1cc(NCCCCCN)c2ncccc2c1,112%,122%,102%,117%,137%,105%,119%,119%,119%,102%,99%,–,129%,106%,112%,–,107%,–,117%
COc1ccc(Nc2[nH]n3c(=O)cc(C)nc3c2C(N)=O)c(OC)c1,97.4%,96%,85.9%,105%,84.9%,89.5%,99.1%,102%,112%,101%,126%,84.9%,98.1%,97.8%,102%,91.2%,85.1%,106%,73.1%
COc1cc(C(=O)/C=C/c2ccc3nc(-c4cc(F)cc(F)c4)sc3c2)cc(OC)c1OC,120%,93%,92.3%,110%,97.4%,94.2%,93.4%,115%,112%,100%,86.6%,84.2%,110%,97.3%,94.2%,92.4%,103%,97.1%,83.4%
COc1ccc(C2C=C(c3ccc(OC)c(OC)c3)N=C3SC=C(C)N32)c(Br)c1 (stereo not drawn),99.2%,95.8%,108%,105%,96.7%,103%,111%,–,109%,96.5%,99%,112%,106%,105%,–,93.6%,117%,–,156%
Cc1ccc(S(=O)(=O)n2cc(C(=O)C(=O)Nc3ccncc3)c3ccccc32)cc1,64.2%,94.7%,33.4%,80.4%,1.71% (active),73.5%,29.5%,107%,22.4%,23.8%,48.4%,42.9%,9.66% (active),44.6%,16.4%,15%,63.3%,18.1%,38.5%
